# Screening results as filed in PubChem BioAssay.
# Hits are enriched below; roughly 6% of the tested compounds scored in any of these assays.
# PLK1 PBD block: qHTS for Inhibitors of PLK1-PDB (polo-like kinase 1 - polo-box domain): Primary Screen. Serine/threonine-protein kinase PLK1 (Homo sapiens), P53350. AID 720504, 2013. 2.8% of 360,000 active. Potency, µM, for the others: max response, negative = inhibition, usual class: inhibitors. Plk1 PBD binding of FITC phosphopeptide, fluorescence polarization; note: series mostly up to about 57 µM; nearly all actives have a fitted effect of over 65% in size
# Sfp PPTase inh: qHTS Assay for Inhibitors of Bacillus subtilis Sfp phosphopantetheinyl transferase (PPTase); 4'-phosphopantetheinyl transferase ffp (Bacillus subtilis), Q9F4F7; Biochemical Sfp PPTase activity, qHTS; Potency, µM, for inactives: largest response in the series, negative = inhibition, hits mostly inhibitors; 3.5% of 310,000 active; AID 1490, 2009;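 note: the enzyme is Sfp with the accession as filed and its product quenches rhodamine fluorescence; 0% = enzyme reaction without inhibitor and -100% = no enzyme wells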
#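 Compounds were incubated with enzyme (final 15 nM) for 15 min at room temperature before substrate addition started the reaction. Fluorescence at 525 nm excitation, 598 nm emission was recorded immediately and after 30 minutes.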
# Tau fluor counter: Counterscreen qHTS for Inhibitors of Tau Fibril Formation, Fluorescence Polarization. Potency, µM (series often up to 57.7 µM), without a hit: at the highest dose activity change, negative = decrease. 0.93% of 280,000 active. tau K18 P301L Alexa594 fluorescence, heparin fibrillization. AID 1463, 2008; note: nearly all actives have a fitted effect of over 55% in size
#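 Human tau K18 P301L (15 uM unlabeled, 0.24 uM Alexa 594-labeled) in 100 mM sodium acetate pH 7 with 20 uM heparin, 6 hr at 37 C. ThT 30 uM added, 1 hr ambient; Alexa 594 FP and total fluorescence read at 555/632 nm.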
# VDR inhibitor: Inhibitors of the vitamin D receptor (VDR): qHTS. 0.93% of 400,000 active. VDR-SRC2-3 peptide fluorescence polarization, 2 h. Vitamin D3 receptor (Homo sapiens), P11473. Potency, µM, for inactives: max response, negative = inhibition, actives largely listed as inhibitors
# Target sequence (P11473 whole entry, looked up): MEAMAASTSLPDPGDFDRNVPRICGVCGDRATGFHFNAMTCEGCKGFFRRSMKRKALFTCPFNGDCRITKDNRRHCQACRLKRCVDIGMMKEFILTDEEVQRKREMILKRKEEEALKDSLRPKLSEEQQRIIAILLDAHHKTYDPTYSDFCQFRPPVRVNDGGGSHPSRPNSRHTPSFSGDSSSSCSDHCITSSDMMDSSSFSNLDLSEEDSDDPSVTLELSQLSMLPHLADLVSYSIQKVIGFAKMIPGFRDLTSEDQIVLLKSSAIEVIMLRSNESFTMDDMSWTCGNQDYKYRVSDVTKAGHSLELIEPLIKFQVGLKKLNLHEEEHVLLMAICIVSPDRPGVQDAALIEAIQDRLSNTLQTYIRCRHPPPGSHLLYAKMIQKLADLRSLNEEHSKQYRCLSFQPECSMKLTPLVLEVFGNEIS
#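 FP read-out; VDR + SRC2-3 coactivator peptide; 23 nl compound by pintool; 2 h RT incubation; reagents held at 4 deg C, protected from light.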
# Tau ThT inhib: qHTS for Inhibitors of Tau Fibril Formation, Thioflavin T Binding; Potency, µM (doses to about 57.4 µM), inactives show at the top dose activity, negative = inhibition, actives largely listed as inhibitors; recombinant tau K18 P301L, heparin-induced fibrillization, ThT fluorescence; 2.1% of 270,000 active; Microtubule-associated protein tau (Homo sapiens), P10636; AID 1460, 2008; note: nearly all actives have a fitted effect of over 55% in size
#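 Heparin-induced fibrillization of the P301L-mutant K18 repeat-domain fragment of human tau was followed by ThT binding in quantitative high-throughput format.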
# Tau FP inhib: qHTS for Inhibitors of Tau Fibril Formation, Fluorescence Polarization; Potency, µM (series often up to 57.7 µM), for the others: top-dose activity, negative = inhibition, most hits filed as inhibitors; AID 1468, 2008; K18 P301L tau heparin fibrillization, Alexa594 FP, 6 h; 0.39% of 280,000 active; note: nearly all actives have a fitted effect of over 55% in size
#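 Heparin (20 uM) drove fibril formation of recombinant tau K18 P301L, 15 uM unlabeled with 0.24 uM Alexa 594 label, for 6 hr at 37 C in 100 mM sodium acetate pH 7. Fluorescence polarization (555/632 nm) read 1 hr after 30 uM ThT.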
# Numbers without * were called inactive; ? = inconclusive; nt = not tested or not shown; [ ] = remark or other dose. Calls come from the whole dose curve; as a rule, active = well fitted curve in the direction sought with a large enough effect; inconclusive = small, poorly fitted or top-dose-only effect, or another doubt; inactive = no such curve, though single readings can be large; an effect the other way counts as inactive or inconclusive. Unless noted, % is set by controls: 0 for no effect and ±100 for the full control effect; potency is the fitted concentration of half-maximal effect.
SMILES,PLK1 PBD block,Sfp PPTase inh,Tau fluor counter,VDR inhibitor,Tau ThT inhib,Tau FP inhib
Cc1nc(N2CCCCC2)c2sc(=S)n(C)c2n1,-16.0%,12.7%,-0.9%,3.5%,-10.7%,-2.7%
CS(=O)(=O)c1ccc2nc(NC(=O)Nc3ccc(Cl)cc3)sc2c1,1.1%,25.8%,-15.3%,-1.5%,5.0%,-20.0%
O=C(NCc1ccccn1)/C(=C/c1ccco1)NC(=O)c1ccccc1,-6.3%,79.4µM*,1.5%,0.6%,-14.3%,15.3%
CCCOc1ccccc1Cn1c(=O)sc2ccccc21,nt,nt,-16.2%,4.7%,-12.5%,-8.2%
CCn1c2ccc(Cl)cc2c2nc3ccccc3nc21,-9.0%,-70.2%,-22.6%,9.1%,15.8µM*,-10.3%
c1cc2c(cc1C1CCCCC1)c1c3n2CCN=C3CCC1,?,79.4µM*,-18.4%,-8.6%,-18.6%,10.6%
COc1ccccc1C(=O)N1CCC(N2CCN(c3ccccc3)CC2)CC1,-1.7%,-19.5%,-18.7%,-7.0%,-14.7%,-12.4%
Cc1ccc(-n2c(=O)c3cc4c(=O)n(-c5ccc(C)c(C)c5)c(=O)c4c(C(=O)c4ccc(C(=O)O)cc4)c3c2=O)cc1C,29.9µM*,-22.0%,-59.2%,?,nt,9.0%
O=C(O)CCc1ccc(-c2ccc(Br)cc2)o1,?,17.8µM*,-5.5%,?,?,-2.0%
Cc1ccc(S(=O)(=O)NCC23C=CC(O2)C2C(=O)N(c4ccccc4)C(=O)C23)cc1 (stereo not drawn),-4.9%,28.2µM*,-3.6%,6.5%,?,2.9%
CCCC(=O)Nc1sc(C)c(C)c1C#N,21.2µM*,-22.4%,-1.7%,1.8%,-4.1%,-3.4%
CCn1c(=N)c(C(=O)NC2CCCCC2)cc2c(=O)n3cc(C)ccc3nc21,nt,nt,-8.1%,-0.5%,-8.8%,-2.3%
O=C(Nc1ccc2c(c1)OCO2)c1cc2ncc(Br)cn2n1,11.9µM*,-6.5%,-15.3%,-6.7%,?,11.6%
Cc1ccc(/C=C/C(=O)N2CCN(S(=O)(=O)c3c(C)c(C)cc(C)c3C)CC2)o1,-27.0%,14.1µM*,-4.7%,-48.6%,?,-6.4%
CCN(CC)c1ccc(C(=S)NCc2ccccc2)cc1,?,10µM*,?,-6.4%,?,12.4%
NC(=O)c1cc(N2C(=O)C=CC2=O)ccc1Cl,21.2µM*,8.91µM*,-14.0%,20µM*,?,-20.4%
CCc1ccc(S(=O)(=O)Nc2cc3c(cc2N2CCOCC2)n(C)c(=O)c(=O)n3C)cc1,-14.5%,15.4%,4.3%,-8.0%,-2.4%,-3.2%
O=C(NC(Cc1ccccc1)C(=O)O)/C(=C\c1ccco1)NC(=O)c1ccccc1Br (stereo not drawn),-9.7%,50.1µM*,-0.6%,-24.5%,-17.5%,3.5%
Cc1cc(C)c(C#N)c(SCc2ccccc2)n1,-21.7%,?,-15.9%,10.4%,-11.3%,-7.6%
CCN1/C(=C2\C(=O)N(C)C(=S)N2C)C=Cc2cc(C)ccc21,-5.8%,44.7µM*,-19.6%,4.2%,?,-9.7%
Nc1c(C(=O)N2CCOCC2)sc(=S)n1-c1ccccc1,10.6µM*,-86.7%,5.5%,50.1µM*,-17.0%,-5.5%
CN(C)c1ccc(-c2ccnc3c2CC(C)(C(=O)NCc2ccc(F)c(F)c2)O3)cc1 (stereo not drawn),2.4%,nt,nt,nt,nt,nt
COc1cc(C(=O)N2CCN(c3cccc(C(F)(F)F)c3)CC2)ccc1OCC(=O)N1CCOCC1,-1.7%,nt,nt,-21.7%,nt,nt
N#C/C(=N\Nc1ccccc1Cl)C(=O)c1ccccc1,?,11.6%,-22.2%,-2.7%,20µM*,?
Cc1cccc(N2CCN(C(=O)c3cn(CC(C)C)c(=O)c4c3c3ccccc3n4C)CC2)c1C,nt,nt,-9.1%,?,-10.9%,5.0%
O=C(COC(=O)/C=C/c1ccc(F)cc1)NCc1ccco1,7.2%,10.0%,0.3%,7.8%,-2.2%,7.8%
